Where “and” joins values, the source holds several entries; their conditions need not be identical. Identical values can stand only once. Records with an inconclusive call do not appear. Where a call stands in place of a potency, no number is given. Calls of active or inactive are those of the source. Calls follow the shape of the dose curve; as a rule, active = well fitted inhibition curve with a large enough effect in the repeat runs; inconclusive = weak or mixed curves; inactive = no such curve, though single readings can be large or run the other way.
test: qHTS assay to identify small molecule antagonists of the thyroid receptor (TR) signaling pathway (AID 743065); conditions: GH3.TRE-Luc, T3-stimulated luciferase inhibition, 23.5 h; series mostly up to 70.3 µM; also: nearly all actives have a fitted effect of over 55% in size
Excerpt: U.S. Tox21 Program National Center for Advancing Translational Sciences [NCATS] NIH Chemical Genomics Center [NCGC] U.S. Environmental Protection Agency [EPA] National Institutes of Environmental Health Sciences [NIEHS] National Toxicology Program [NTP] U.S. Food and Drug Administration [FDA] Tox21 Assay Overview: Thyroid receptor (TR), a nuclear hormone receptor, plays an important role in development, proliferation, differentiation, metabolism, brain function, and cardiovascular system. […] To profile the Tox21 10K compound library in TR signaling, a cell-based GH3-TRE-Luc assay (GH3.TRE-Luc cell line, developed by the laboratory of Dr. Albertinka J. Murk, Wageningen University) was used to measure the inhibition of TR. GH3 (rat pituitary tumor) cells stably expressing a TR activity sensor consisting of two TR response elements and a luciferase reporter gene.
Tox21 Assay Protocol Summary: GH3.TRE-Luc cells were dispensed at 1500 cells/4 uL/well into 1536-well white solid bottom plates using a Multidrop Combi dispenser (Thermo Fisher Scientific Inc., Waltham, MA). After the assay plates were incubated at 37 C for 4 hours, 23 nL of library compound or DMSO controls was transferred to the assay plates by a pintool station (Kalypsys, San Diego, CA), followed by addition of 1 ul of T3 (1 nM, final concentration in the wells) to stimulate TR transactivation. The assay plates were incubated at 37 C for 23.5 h, and then 1 uL of CellTiter-Fluor reagent (Promega, Madision, WI) of measuring cytotoxicity was added to each well using a Bioraptr Flying Reagent Dispenser (FRD) workstation (Beckman Coulter, Indianapolis, IN, USA). The plates were incubated at 37 C and 5% CO2 for additional 30 min, and fluorescence intensity was measured by a ViewLux plate reader (PerkinElmer, Shelton, CT). For measuring luciferase reporter gene activity, 4 uL of ONE-Glo Luciferase Assay reagent (Promega) was added to each well using a Bioraptr FRD (Beckman Coulter), followed by 30 min incubation at room temperature. The luminescence intensity of plates was recorded by a ViewLux plate reader (PerkinElmer, Shelton, CT).
Potency is read from the fitted curve at half-maximal effect.

| Structure (SMILES) | Potency |
| --- | --- |
| OCC(CO)N[C@H]1C[C@](O)(CO)[C@@H](O)[C@H](O)[C@H]1O | inactive |
| Cc1cccc2n[nH]nc12 | inactive |
| CC(=O)CC(=O)Nc1ccc2[nH]c(=O)[nH]c2c1 | inactive |
| Cc1cc(OCCOCC[N+](C)(C)Cc2ccccc2)ccc1C(C)(C)CC(C)(C)C | 13.3 µM (active) and 10.8 µM (active) |
| O=C(O)c1cc(Cl)cc(Cl)c1 | inactive |
| C=C(C)C1CC=C(C)C(OC(C)=O)C1 (stereo not given) | inactive |
| CC[C@]1(O)C[C@@H]2CN(CCc3c([nH]c4ccccc34)[C@@](C(=O)OC)(c3cc4c(cc3OC)N(C)[C@H]3[C@@](O)(C(=O)OC)[C@H](OC(C)=O)[C@]5(CC)C=CCN6CC[C@]43[C@@H]65)C2)C1 | 75 nM (active) and 42.2 nM (active) |
| Cc1ccc(-c2cc(C(F)(F)F)nn2-c2ccc(S(N)(=O)=O)cc2)cc1 | 23.7 µM (active) and 30.5 µM (active) and 54.5 µM (active) |
| O=S(=O)(O)c1ccc2nc(-c3ccccc3)[nH]c2c1 | inactive |
| c1ccc2n[nH]nc2c1 | inactive |
| CCC(CO)(CO)COCC(CC)(CO)CO | inactive |
| OCCOCCN1CCN(C(c2ccccc2)c2ccc(Cl)cc2)CC1 (stereo not given) | 23.7 µM (active) and 47.9 µM (active) |
| CC(C)(O)CCC(C)(C)O | inactive |
| Cc1ccc(S(=O)(=O)Oc2ccc(N=Nc3ccc(-c4ccc(N=Nc5c(O)ccc6cc(S(=O)(=O)O)cc(S(=O)(=O)O)c56)c(C)c4)cc3C)cc2)cc1 | 10.9 µM (active) |
| CC(=O)OCC1=C(C(=O)O)N2C(=O)[C@@H](NC(=O)Cc3cccs3)[C@H]2SC1 | inactive |
| NC(=Nc1ccccc1)Nc1ccccc1 | inactive |
| Cc1cccc(O)c1C | inactive |
| CCCCCCCCCCCCc1ccccc1O | 13.7 µM (active) |
| BrC1CCC(Br)C(Br)CCC(Br)C(Br)CCC1Br (stereo not given) | 4.84 µM (active) and 13 µM (active) |
| CO[Si](OC)(OC)c1ccccc1 | inactive |

| Structure (SMILES) | Potency |
| --- | --- |
| C=CS(=O)(=O)O | inactive |
| COC(=O)c1cccc(C(=O)OC)c1 | inactive |
| c1ccc2c(c1)CCCC2C1=NCCN1 (stereo not given) | inactive |
| CCOC(=O)C(C)C(C)=O (stereo not given) | inactive |
| NCCO | inactive |
| C=C(C)C(=O)O | inactive |
| O=C(Cl)c1cccc(C(=O)Cl)c1 | inactive |
| CCC(C)(Oc1ccc(C2(c3ccc(OC(C)(CC)C(=O)O)cc3)CCCCC2)cc1)C(=O)O (stereo not given) | inactive |
| Nc1ccc2cc3ccccc3cc2c1 | inactive |
| O=C(OCc1ccccc1)c1ccc(O)cc1 | inactive |
| CCCOC(=O)c1cc(O)c(O)c(O)c1 | inactive |
| COc1nc(C)nc(Cl)c1NC1=NCCN1 | inactive |
| c1cc(C(c2ccc(OCC3CO3)cc2)C(c2ccc(OCC3CO3)cc2)c2ccc(OCC3CO3)cc2)ccc1OCC1CO1 (stereo not given) | 20.1 µM (active) and 21.7 µM (active) |
| O=C1Nc2ccccc2C1(c1ccc(O)cc1)c1ccc(O)cc1 | 54.5 µM (active) |
| COc1ccc(CCN2CCC(Nc3nc4ccccc4n3Cc3ccc(F)cc3)CC2)cc1 | 5.96 µM (active) and 1.57 µM (active) |
| O=C(Nc1ccccc1SSc1ccccc1NC(=O)c1ccccc1)c1ccccc1 | 21.8 µM (active) and 48.6 µM (active) |
| CCCCOCCOC(=O)c1ccccc1C(=O)OCCOCCCC | 30 µM (active) |
| Nc1nc2ccccc2[nH]1 | inactive |
| CC1COc2c(N3CCN(C)CC3)c(F)cc3c(=O)c(C(=O)O)cn1c23 (stereo not given) | inactive |
| O=C1OC2(c3ccc(O)cc3Oc3cc(O)ccc32)c2ccccc21 | inactive |

Source: PubChem BioAssay (Tox21)
